Test results as given in PubChem BioAssay.
Values joined by “and” are separate entries in the source; they are usually repeats but may differ in a detail not shown here. Equal values may be shown once. Active and inactive are the calls of the source.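 Rule for the calls, unless noted: active = compounds whose cell count with miR-34 switched on is under 0.7 times the count with it off; inactive = the rest.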

What was measured:
[1] = P. berghei load reduction in hepatocytes – cell-based, HepG2, luciferase luminescence, HepG2 viability, primary screen (AID 624349; in the data active = parasite load remaining mostly below about 12%, no sharp cut-off; inactive = mostly above about 10%;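 note: 100% = mean of DMSO negative control wells on the same plate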); settings: P. berghei liver stage in HepG2, luciferase luminescence, concentration not given here; parasite load remaining: stronger effect = lower value; viability: measured here: HepG2 viability without parasites
[2] = viability loss with induced miR-34 in A549 – imaging, A549 dox-inducible miR-34, nuclei and caspase counts, primary screen (AID 1347080); settings: A549 miR-34 inducible, Hoechst nuclei count, 48 h
[3] = MELAS cybrid and Rieske KO viability enhancers – cell-based, MELAS cybrids, Rieske KO mouse fibroblasts, CellTiter-Glo, primary screen (AID 1508586;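 active = mean z-score across replicates of 1.96 or higher in either the MELAS or the Rieske mutant cell line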;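 note: z relative to plate mean and SD of compound and empty wells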); settings: low glucose
[4] = liver-stage malaria parasite load reduction – cell-based, known kinase inhibitor set, luminescence, hepatoma host viability (AID 624392; call rule not given here;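 note: infected cells incubated roughly two days before readout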); settings: Plasmodium liver stage in hepatoma cells, luciferase luminescence, concentration not given here; liver cell % of control: measured here: host liver cell viability; parasite % of control: stronger effect = lower value
[5] = compounds altering viability of human ES cells (AID 493140; call rule not given here;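 note: cells exposed to compounds for four days before counting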); settings: human embryonic stem cell survival screen; stronger effect = higher value
[6] = target: Mitogen-activated protein kinase 7 (Homo sapiens) (UniProt Q13164); experiment: Gal4-ERK5 driven luciferase induction – cell-based, HTS, primary screen (AID 1508626;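 active = luciferase signal above three times the same-plate solvent-only control wells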;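 note: luciferase driven by Gal4-ERK5 fusion binding five Gal4 sites before minimal TATA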); settings: HeLa Gal4-ERK5 transactivation, 18 h, at 5 µM, stronger effect = higher value
[7] = target: NAD(+) hydrolase SARM1 (Homo sapiens) (UniProt Q6SZW1); experiment: blocking NAD cleavage by SARM1 SAM-TIR – cell lysate, NAD-Glo luminescence (AID 1508614;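 active = compound whose remaining NAD level is above about 45 nM, limit read from the data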;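 note: higher remaining NAD means stronger inhibition of SARM1 NADase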); settings: SAM-TIR HEK293T lysate NADase, at 1 µM, stronger effect = higher value
[8] = galactose survival enhancers in mitochondrial complex I cybrids – cell-based, galactose medium, ATP luminescence, primary screen (AID 1645843;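 active = z-score of at least 1.8 in each of two replicates, scored against plate mean and spread of sample wells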;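 note: positive z means more ATP and so rescue of galactose-driven cybrid death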); settings: complex I mutant cybrid cells, 72 h, stronger effect = higher value
[9] = stronger effect = lower value, cell number ratio, induced over uninduced
[10] = measured here: relative caspase fold change +Dox/-Dox
[11] = measured here: total cells with miR-34 induction, stronger effect = lower value
[12] = measured here: total cells without miR-34 induction
[13] = MELAS cybrid survival, CellTiter-Glo 48 h, stronger effect = higher value
[14] = Rieske KO mouse fibroblast survival, CellTiter-Glo 72 h

Sequence of NAD(+) hydrolase SARM1 (Homo sapiens) (Q6SZW1 whole entry, looked up): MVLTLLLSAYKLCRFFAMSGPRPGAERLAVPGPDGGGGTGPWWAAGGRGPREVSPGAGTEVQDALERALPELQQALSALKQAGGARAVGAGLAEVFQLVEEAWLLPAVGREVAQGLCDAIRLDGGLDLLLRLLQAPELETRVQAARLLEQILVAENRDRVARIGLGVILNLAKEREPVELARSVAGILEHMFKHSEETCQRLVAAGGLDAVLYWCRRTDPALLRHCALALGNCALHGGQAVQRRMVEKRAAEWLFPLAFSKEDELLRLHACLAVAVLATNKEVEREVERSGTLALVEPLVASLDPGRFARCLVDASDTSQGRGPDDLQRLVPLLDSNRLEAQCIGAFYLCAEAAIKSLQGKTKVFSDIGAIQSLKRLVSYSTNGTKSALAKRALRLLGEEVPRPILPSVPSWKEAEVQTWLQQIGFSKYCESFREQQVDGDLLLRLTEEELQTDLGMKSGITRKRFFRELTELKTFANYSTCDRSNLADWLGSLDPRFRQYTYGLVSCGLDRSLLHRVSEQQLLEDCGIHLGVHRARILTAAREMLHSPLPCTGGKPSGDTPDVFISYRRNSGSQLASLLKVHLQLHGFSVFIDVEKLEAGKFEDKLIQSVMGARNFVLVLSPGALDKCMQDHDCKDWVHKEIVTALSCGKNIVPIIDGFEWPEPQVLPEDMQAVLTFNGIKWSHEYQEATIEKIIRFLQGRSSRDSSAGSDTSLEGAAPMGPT
Sequence of Mitogen-activated protein kinase 7 (Homo sapiens) (Q13164 whole entry, looked up, the tested form may be a part): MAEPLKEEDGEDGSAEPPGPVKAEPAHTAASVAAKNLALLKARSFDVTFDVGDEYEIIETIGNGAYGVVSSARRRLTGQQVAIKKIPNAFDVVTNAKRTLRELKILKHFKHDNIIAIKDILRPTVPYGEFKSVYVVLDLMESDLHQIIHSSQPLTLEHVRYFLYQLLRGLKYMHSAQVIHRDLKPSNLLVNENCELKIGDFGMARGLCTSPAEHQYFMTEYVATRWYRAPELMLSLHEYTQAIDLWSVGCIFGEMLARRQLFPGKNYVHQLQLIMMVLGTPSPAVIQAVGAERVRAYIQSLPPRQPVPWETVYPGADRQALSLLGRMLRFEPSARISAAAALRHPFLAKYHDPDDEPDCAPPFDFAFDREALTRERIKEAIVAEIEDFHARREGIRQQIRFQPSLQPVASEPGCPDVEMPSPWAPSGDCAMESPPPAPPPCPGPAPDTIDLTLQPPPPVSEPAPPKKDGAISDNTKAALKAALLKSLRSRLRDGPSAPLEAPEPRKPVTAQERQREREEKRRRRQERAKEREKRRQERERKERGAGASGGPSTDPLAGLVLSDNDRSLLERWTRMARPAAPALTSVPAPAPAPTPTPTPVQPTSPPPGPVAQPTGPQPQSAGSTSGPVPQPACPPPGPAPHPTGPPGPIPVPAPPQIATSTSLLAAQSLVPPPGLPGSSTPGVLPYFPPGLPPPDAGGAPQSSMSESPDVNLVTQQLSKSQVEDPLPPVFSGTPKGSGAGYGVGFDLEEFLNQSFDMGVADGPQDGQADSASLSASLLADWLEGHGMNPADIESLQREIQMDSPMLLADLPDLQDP

CN/C(=C/[N+](=O)[O-])NCCSCc1csc(CN(C)C)n1
parasite load remaining [1]: 74.7% (inactive) | viability [1]: 97.8% | fold change [2, 9]: 0.889 (inactive) | fold change [2, 10]: 0.967 | cell count [2, 11]: 9080 | cell count [2, 12]: 10200 | z-score [3, 13]: 0.561 (inactive) | z-score [3, 14]: -0.45

CN(C)CCC(CSc1ccccc1)Nc1ccc(S(=O)(=O)NC(=O)c2ccc(N3CCN(Cc4ccccc4-c4ccc(Cl)cc4)CC3)cc2)cc1[N+](=O)[O-] (stereo not given)
liver cell % of control [4]: 65.5% and 90.4% and 88.4% | parasite % of control [4]: 27.6% (inactive) and 29.4% (inactive) and 37% (inactive) | fold change [2, 9]: 0.995 (inactive) | fold change [2, 10]: 0.778 | cell count [2, 11]: 5830 | cell count [2, 12]: 5860 | z-score [3, 13]: -0.297 (inactive) | z-score [3, 14]: -2.14

C=N[C@@H](C(=O)N[C@@H]1C(=O)N2[C@@H]1SC(C)(C)[C@@H]2C(=O)O)c1ccccc1
survival [5]: 22.6 (inactive) | parasite load remaining [1]: 47.6% (inactive) and 102% (inactive) | viability [1]: 47.2% and 93.5% | fold change [2, 9]: 0.849 (inactive) | fold change [2, 10]: 1.16 | cell count [2, 11]: 8000 | cell count [2, 12]: 9420 | luciferase signal [6]: 80 AU (inactive)

O=C(c1cccnc1)N1CCOCC1
fold change [2, 9]: 0.924 (inactive) | fold change [2, 10]: 0.837 | cell count [2, 11]: 7970 | cell count [2, 12]: 8630 | remaining NAD [7]: 10 nM (inactive)

CC1CCN(C(=O)CC#N)CC1N(C)c1ncnc2[nH]ccc12 (stereo not given)
liver cell % of control [4]: 104% and 99.8% | parasite % of control [4]: 80.9% (inactive) and 77.3% (inactive) and 45.5% (inactive) | fold change [2, 9]: 0.908 (inactive) and 0.927 (inactive) | fold change [2, 10]: 0.692 and 0.73 | cell count [2, 11]: 9120 and 9790 | cell count [2, 12]: 10000 and 10600 | z-score [3, 13]: -0.285 (inactive) and -0.386 (inactive) | z-score [3, 14]: -0.101 and -0.511

CN(C)CC=CC(=O)Nc1cc2c(Nc3ccc(F)c(Cl)c3)ncnc2cc1OC1CCOC1 (stereo not given)
liver cell % of control [4]: 39.8% and 42.2% and 47.1% | parasite % of control [4]: 0.262% (inactive) and 0.42% (inactive) and 32.1% (inactive) | fold change [2, 9]: 0.839 (inactive) | fold change [2, 10]: 1.69 | cell count [2, 11]: 2280 | cell count [2, 12]: 2710 | z-score [3, 13]: 5.09 (active) | z-score [3, 14]: 0.143

COc1ccc2c3c1OC1CC(O)C=C[C@@]31CCN(C)C2 (stereo not given in full)
fold change [2, 9]: 0.977 (inactive) | fold change [2, 10]: 1.4 | cell count [2, 11]: 9660 | cell count [2, 12]: 9890 | z-score [8]: 0.92 (inactive)

CC1CC2C3CC(F)C4=CC(=O)C(Cl)=C[C@]4(C)[C@@]3(F)C(O)C[C@]2(C)[C@@]1(O)C(=O)CO (stereo not given in full)
fold change [2, 9]: 0.952 (inactive) | fold change [2, 10]: 1.63 | cell count [2, 11]: 6600 | cell count [2, 12]: 6930 | z-score [8]: 0.895 (inactive)

C#C[C@]1(O)CCC2C3CCC4=CC(=O)CCC4C3CC[C@@]21CC (stereo not given in full)
fold change [2, 9]: 0.905 (inactive) | fold change [2, 10]: 1.25 | cell count [2, 11]: 8490 | cell count [2, 12]: 9390 | z-score [8]: 0.65 (inactive)

CN(C)CCC=C1c2ccccc2COc2ccccc21
fold change [2, 9]: 0.942 (inactive) | fold change [2, 10]: 2.06 | cell count [2, 11]: 8300 | cell count [2, 12]: 8810 | z-score [8]: -0.535 (inactive)

CC(C)(C)NC(=O)C1CCC2C3CCC4NC(=O)C=C[C@]4(C)C3CC[C@]12C (stereo not given in full)
fold change [2, 9]: 0.939 (inactive) | fold change [2, 10]: 1.36 | cell count [2, 11]: 8850 | cell count [2, 12]: 9430 | z-score [8]: 0.345 (inactive)

COC1C=CO[C@@]2(C)Oc3c(C)c(O)c4c(O)c(c5c(nc6cc(C)ccn65)c4c3C2=O)NC(=O)C(C)=CC=CC(C)C(O)C(C)C(O)C(C)C(OC(C)=O)C1C (stereo not given in full)
fold change [2, 9]: 0.986 (inactive) | fold change [2, 10]: 1.96 | cell count [2, 11]: 9910 | cell count [2, 12]: 10000 | z-score [8]: 1.96 (active)

CC1CCC2C(C)C(OC(=O)CCC(=O)O)OC3O[C@@]4(C)CCC1[C@]32OO4 (stereo not given in full)
fold change [2, 9]: 0.992 (inactive) | fold change [2, 10]: 1.91 | cell count [2, 11]: 6760 | cell count [2, 12]: 6810 | z-score [8]: -1.79 (inactive)

C=CC1=C(C(=O)O)N2C(=O)C(NC(=O)C(=NO)c3csc(N)n3)C2SC1 (stereo not given)
fold change [2, 9]: 0.914 (inactive) | fold change [2, 10]: 1.91 | cell count [2, 11]: 9440 | cell count [2, 12]: 10300 | z-score [8]: 0.13 (inactive)

CCN1CCCC1CNC(=O)c1c(O)c(Cl)cc(Cl)c1OC (stereo not given)
fold change [2, 9]: 1.02 (inactive) | fold change [2, 10]: 1.39 | cell count [2, 11]: 9680 | cell count [2, 12]: 9480 | z-score [8]: 0.65 (inactive)

CC(=O)O[C@]1(C(C)=O)CCC2C3C=C(C)C4=CC(=O)CC[C@]4(C)C3CC[C@@]21C (stereo not given in full)
fold change [2, 9]: 0.943 (inactive) | fold change [2, 10]: 1.2 | cell count [2, 11]: 6760 | cell count [2, 12]: 7170 | z-score [8]: -0.29 (inactive)

CC(=O)C1CCC2C3CCC4=CC(=O)CC[C@]4(C)C3CC[C@]12C (stereo not given in full)
fold change [2, 9]: 0.861 (inactive) | fold change [2, 10]: 1.42 | cell count [2, 11]: 7200 | cell count [2, 12]: 8360 | z-score [8]: -0.365 (inactive)

CN1CC(=O)N2C(Cc3c([nH]c4ccccc34)C2c2ccc3c(c2)OCO3)C1=O (stereo not given)
fold change [2, 9]: 0.932 (inactive) | fold change [2, 10]: 1.44 | cell count [2, 11]: 6940 | cell count [2, 12]: 7450 | z-score [8]: 1.56 (inactive)

CC(=O)[C@@]1(O)CCC2C3CC(C)C4=CC(=O)CC[C@]4(C)C3CC[C@@]21C (stereo not given in full)
fold change [2, 9]: 0.817 (inactive) | fold change [2, 10]: 0.742 | cell count [2, 11]: 7720 | cell count [2, 12]: 9450 | z-score [8]: -0.04 (inactive)

CCC1=CC2CN(C1)Cc1c([nH]c3ccccc13)[C@@](C(=O)OC)(c1cc3c(cc1OC)N(C)C1[C@@](O)(C(=O)OC)C(OC(C)=O)[C@]4(CC)C=CCN5CC[C@]31C54)C2 (stereo not given in full)
fold change [2, 9]: 1.19 (inactive) | fold change [2, 10]: 1.47 | cell count [2, 11]: 1620 | cell count [2, 12]: 1360 | z-score [8]: -1.06 (inactive)

CC1=C(C(=O)O)N2C(=O)C(NC(=O)C(N)c3ccccc3)C2SC1 (stereo not given)
fold change [2, 9]: 0.933 (inactive) | fold change [2, 10]: 1.4 | cell count [2, 11]: 8950 | cell count [2, 12]: 9590 | z-score [8]: 0.52 (inactive)

O=c1c(OC2OC(CO)C(O)C(O)C2O)c(-c2ccc(O)c(O)c2)oc2cc(O)cc(O)c12 (stereo not given)
fold change [2, 9]: 0.911 (inactive) and 0.974 (inactive) | fold change [2, 10]: 0.962 and 2.15 | cell count [2, 11]: 4950 and 10100 | cell count [2, 12]: 5430 and 10300 | z-score [8]: -1.74 (inactive) and 0.575 (inactive)

C[C@]12CCC3c4ccc(O)cc4CCC3C1CCC2O (stereo not given in full)
fold change [2, 9]: 1.11 (inactive) | fold change [2, 10]: 1.15 | cell count [2, 11]: 6850 | cell count [2, 12]: 6160 | z-score [8]: 0.465 (inactive)

CC=CC(=O)N(CC)c1ccccc1C
fold change [2, 9]: 0.962 (inactive) | fold change [2, 10]: 1.8 | cell count [2, 11]: 9730 | cell count [2, 12]: 10100 | z-score [8]: 0.595 (inactive)

C=C1C(=CC=C2CCC[C@@]3(C)C2CCC3C(C)C=CC(O)C2CC2)CC(O)CC1O (stereo not given in full)
fold change [2, 9]: 1.02 (inactive) | fold change [2, 10]: 1.9 | cell count [2, 11]: 9990 | cell count [2, 12]: 9800 | z-score [8]: -1.44 (inactive)

O=c1cnn(C2OC(CO)C(O)C2O)c(=O)[nH]1 (stereo not given)
fold change [2, 9]: 1.77 (inactive) | fold change [2, 10]: 0.641 | cell count [2, 11]: 1880 | cell count [2, 12]: 1060 | z-score [8]: -0.74 (inactive)

CC(C)CC(NC(=O)C(COC(C)(C)C)NC(=O)C(Cc1ccc(O)cc1)NC(=O)C(CO)NC(=O)C(Cc1c[nH]c2ccccc12)NC(=O)C(Cc1cnc[nH]1)NC(=O)C1CCC(=O)N1)C(=O)NC(CCCN=C(N)N)C(=O)N1CCCC1C(=O)NNC(N)=O (stereo not given)
fold change [2, 9]: 1.04 (inactive) | fold change [2, 10]: 1.1 | cell count [2, 11]: 7490 | cell count [2, 12]: 7190 | z-score [8]: 0.385 (inactive)
